# Results from PubChem BioAssay (Tox21).
# Values without a mark were called inactive. Inconclusive results are not listed. A call without a number means that no potency is given here. Calls of active or inactive are those of the source. Unless noted, the call rests on the fitted dose curve; in most records, active means well fitted curve in the direction sought with a large enough effect in the repeat runs; inconclusive means weak or mixed curves; inactive means no such curve, though single readings can be large; an effect the other way counts as inactive or inconclusive.
# Assays:
# [1] = qHTS assay for small molecules that induce genotoxicity in human embryonic kidney cells expressing luciferase-tagged ATAD5 (AID 651632); further: nearly all actives have a fitted effect of over 15% in size
# Procedure, shortened: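 Genotoxicity read-out via ATAD5-luciferase: HEK293T cells, 16 hr compound incubation at 37C, Amplite detection.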
# [2] = qHTS assay for small molecule agonists of the p53 signaling pathway - cell viability (AID 651633; calls by dose curve;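 further: p53RE-bla HCT reporter cells with a stable beta-lactamase p53 reporter; series mostly up to about 83 µM; nearly all actives have a fitted effect of over 30% in size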)
# Procedure, shortened: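 Viability counter-read: CellTiter-Glo luminescence (30 min, room temperature) in the same p53RE-bla plates. These plates had been exposed to compounds for 16 h at 37 C.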
# [3] = qHTS assay for small molecules that induce genotoxicity in human embryonic kidney cells expressing luciferase-tagged ATAD5 - cell viability (AID 651634; calls by dose curve; further: nearly all actives have a fitted effect of over 25% in size)
# Procedure, shortened: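 Live-cell protease activity (CellTiter-Fluor, fluorescence) indicates viability. HEK293T cells with luciferase-tagged ATAD5; 15.5 hr compound treatment at 37C.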
# [4] = qHTS assay for small molecule disruptors of the mitochondrial membrane potential - cell viability (AID 720634; calls by dose curve;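 further: human HepG2 liver cancer cells; series mostly up to about 83 µM; nearly all actives have a fitted effect of over 20% in size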)
# Procedure, shortened: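 Human hepatoma HepG2 cells were treated for 1 hr with test chemicals, then given m-MPI dye and CellTiter-Glo. Cell viability reflects luminescence proportional to cellular ATP.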
# [5] = qHTS assay to test for compound auto fluorescence at 590 nm (red) in HepG2 cells (AID 720674)
# Procedure, shortened: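 Red autofluorescence (Ex/Em 540/590 nm, Rose Bengal sodium equivalents) was measured in HepG2 cells, 2,000 per well in MEM plus 10% FBS, plated overnight at 37 C. Readings were taken 1 hr after adding 23 nL compound or DMSO, at 37 C and 5% CO2.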
# [6] = qHTS assay to test for compound auto fluorescence at 535 nm (green) in HepG2 cells (AID 720675)
# [7] = qHTS assay to test for compound auto fluorescence at 460 nm (blue) in HEK293 cells (AID 720678)
# Procedure, shortened: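 Triamterene serves as the blue fluorophore standard. Compound signal at 405/460 nm is read in HEK293 wells (2,000 cells, 10% dialyzed FBS) after overnight treatment at 37C.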
# [8] = qHTS assay to test for compound auto fluorescence at 590 nm (red) in HEK293 cells (AID 720679)
# Procedure, shortened: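 We plated HEK293 cells in 10% dialyzed FBS medium, let them adhere for 4-5 hr, then added 23 nL compound. Overnight at 37C and 5% CO2 preceded fluorescence measurement at 540/590nm.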
# [9] = qHTS assay to test for compound auto fluorescence at 535 nm (green) in HEK293 cells (AID 720680)
# [10] = qHTS assay to test for compound auto fluorescence at 460 nm (blue) in HEK293 cell free culture (AID 720681)
# Procedure, shortened: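 Blue fluorescence (Ex 405/Em 460 nm, triamterene-equivalent) was read immediately after pin transfer of compound or DMSO into medium (DMEM, 10% FBS) without cells.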
# [11] = qHTS assay to test for compound auto fluorescence at 535 nm (green) in HEK293 cell free culture (AID 720682)
# Procedure, shortened: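 DMEM + 10% FBS, cell-free; cpd or DMSO pinned in; Ex485/Em535 read; output as fluorescein-equivalent signal.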
# [12] = qHTS assay to test for compound auto fluorescence at 590 nm (red) in HEK293 cell free culture (AID 720683)
# Procedure, shortened: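 Red-channel autofluorescence of compounds in culture medium (DMEM, 10% FBS), no cells, measured at 540/590 nm. Rose Bengal sodium is the reference fluorophore for equivalence.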
# [13] = qHTS assay to test for compound auto fluorescence at 460 nm (blue) in HepG2 cell free culture (AID 720685)
# Procedure, shortened: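 Compound (23 nL) or DMSO pinned into cell-free MEM with 10% FBS; blue fluorescence read at 405/460 nm excitation/emission, expressed as auto-fluorescence equivalency to triamterene.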
# [14] = qHTS assay to test for compound auto fluorescence at 535 nm (green) in HepG2 cell free culture (AID 720686)
# [15] = qHTS assay to test for compound auto fluorescence at 460 nm (blue) in HepG2 cells (AID 720687)
# Procedure, shortened: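 Blue-channel autofluorescence (Ex/Em 405/460 nm, triamterene-equivalent) was measured after 1 hr compound exposure at 37 C, 5% CO2. Cells were HepG2, plated overnight at 37 C in MEM plus 10% FBS.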
# [16] = target: Glucocorticoid receptor (Homo sapiens) (UniProt P04150); test: qHTS assay to identify small molecule agonists of the glucocorticoid receptor (GR) signaling pathway (AID 720691; active means well fitted activation curve with a large enough effect in the signal ratio in the repeat runs, not every such curve was filed as active; the % refers to the signal ratio; further: potency means the concentration at half of the fitted maximal effect)
# Procedure, shortened: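 Beta-lactamase reporter activity, read as fluorescence intensity, was measured in GR-bla HeLa cells exposed to compounds for 18 h at 37 C and then loaded with LiveBLAzer B/G FRET substrate for 2 h at room temperature.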
# [17] = target: Glucocorticoid receptor (Homo sapiens) (UniProt P04150); test: qHTS assay to identify small molecule antagonists of the glucocorticoid receptor (GR) signaling pathway (AID 720692; active means well fitted inhibition curve with a large enough effect in the signal ratio in the repeat runs, not every such curve was filed as active; the % refers to the signal ratio)
# Procedure, shortened: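 Fluorescence from cleaved LiveBLAzer B/G FRET substrate reports GRE-driven beta-lactamase in HeLa cells; compounds are tested against 5 nM dexamethasone (final) over 18 h at 37 C, substrate incubation 2 h at room temperature.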
# [18] = qHTS assay for small molecule disruptors of the mitochondrial membrane potential (AID 720635); further: potency means the concentration at half of the fitted maximal effect
# Procedure, shortened: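 Mitochondrial membrane potential tracked with Mito-MPS dye, red aggregates (ex 540/em 590 nm) against green monomers (ex 490/em 535 nm). Compound treatment 1 hr at 37C, dye 30 min in HepG2.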
# [19] = qHTS assay to test for compound auto fluorescence at 590 nm (red) in HepG2 cell free culture (AID 720684)
# Procedure, shortened: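 Steps: dispense MEM/10% FBS medium, no cells; pin compound or DMSO vehicle; read red channel, Ex/Em 540/590 nm. Output given as Rose Bengal sodium equivalents.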
# Chain of Glucocorticoid receptor (Homo sapiens) (P04150 whole entry, looked up): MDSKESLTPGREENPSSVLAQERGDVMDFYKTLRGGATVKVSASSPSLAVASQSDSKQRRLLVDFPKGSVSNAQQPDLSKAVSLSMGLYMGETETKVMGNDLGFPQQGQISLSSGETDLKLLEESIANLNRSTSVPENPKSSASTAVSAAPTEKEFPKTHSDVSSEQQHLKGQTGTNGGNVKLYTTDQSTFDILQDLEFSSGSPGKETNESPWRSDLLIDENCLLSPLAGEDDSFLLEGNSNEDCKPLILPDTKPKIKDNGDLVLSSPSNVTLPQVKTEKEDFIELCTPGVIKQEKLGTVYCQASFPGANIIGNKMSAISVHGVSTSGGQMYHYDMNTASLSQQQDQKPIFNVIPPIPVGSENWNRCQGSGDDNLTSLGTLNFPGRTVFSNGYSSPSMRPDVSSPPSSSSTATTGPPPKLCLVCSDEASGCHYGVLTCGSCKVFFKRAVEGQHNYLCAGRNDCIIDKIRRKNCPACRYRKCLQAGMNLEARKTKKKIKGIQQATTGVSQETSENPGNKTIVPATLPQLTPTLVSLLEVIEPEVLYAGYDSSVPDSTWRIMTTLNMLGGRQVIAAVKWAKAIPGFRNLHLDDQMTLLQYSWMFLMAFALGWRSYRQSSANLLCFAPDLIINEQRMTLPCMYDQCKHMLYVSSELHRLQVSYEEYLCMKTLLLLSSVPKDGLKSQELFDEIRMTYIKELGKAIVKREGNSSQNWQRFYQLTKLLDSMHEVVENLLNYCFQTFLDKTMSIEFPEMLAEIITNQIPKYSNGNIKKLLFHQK
structure (smiles),measurement,setting,value
CCOC(C)OCC,Potency,[1],inactive
same,Potency,[2],inactive
same,Potency,[3],inactive
same,Potency,[4],inactive
same,outcome,[5],inactive
same,outcome,[6],inactive
same,Potency,[7],inactive
same,outcome,[8],inactive
same,outcome,[9],inactive
same,Potency,[10],inactive
same,outcome,[11],inactive
same,outcome,[12],inactive
same,outcome,[13],inactive
same,outcome,[14],inactive
same,outcome,[15],inactive
same,Potency,[16],inactive
same,Potency,[17],inactive
CC(C(=O)O)c1ccc2c(c1)Cc1cccnc1O2 (stereo not drawn),Potency,[1],inactive
same,Potency,[2],inactive
same,Potency,[3],inactive
same,Potency,[4],inactive
same,Potency,[18],inactive
same,outcome,[5],inactive
same,outcome,[6],inactive
same,Potency,[7],inactive
same,outcome,[8],inactive
same,outcome,[9],inactive
same,Potency,[10],inactive
same,outcome,[11],inactive
same,outcome,[12],inactive
same,outcome,[19],inactive
same,outcome,[13],inactive
same,outcome,[14],inactive
same,outcome,[15],inactive
same,Potency,[16],inactive
same,Potency,[17],inactive
CC(=O)OCC(=O)[C@@]1(O)CC[C@H]2[C@@H]3CCC4=CC(=O)C=C[C@]4(C)[C@@]3(F)[C@@H](O)C[C@@]21C,Potency,[1],inactive
same,Potency,[2],inactive
same,Potency,[3],inactive
same,Potency,[4],inactive
same,"fluorescence, relative to Rose Bengal",[5],-0.399% [at 18.6 µM]
same,"fluorescence, % of fluorescein control",[6],0.0333% [at 18.6 µM]
same,"fluorescence, % of triamterene",[7],0.0056% [at 18.6 µM]
same,"fluorescence, % of fluorescent control",[8],0.478% [at 18.6 µM]
same,"fluorescence, % of fluorescein",[9],-0.0592% [at 18.6 µM]
same,"fluorescence, % of fluorescent control",[10],-0.0825% [at 18.6 µM]
same,activity change,[11],0.114% [at 18.6 µM]
same,"fluorescence, % of Rose Bengal",[19],-0.0287% [at 18.6 µM]
same,"fluorescence, % of fluorescent control",[13],0.0112% [at 18.6 µM]
same,"fluorescence, % of fluorescein control",[14],-0.0779% [at 18.6 µM]
same,"fluorescence, % of fluorescent control",[15],-0.158% [at 18.6 µM]
same,Potency,[16],0.0129 µM (active)
O=C(O)c1cccnc1Nc1cccc(C(F)(F)F)c1,Potency,[1],inactive
same,Potency,[2],inactive
same,Potency,[3],inactive
same,Potency,[4],inactive
same,Potency,[18],11.9 µM (active)
same,outcome,[5],inactive
same,outcome,[6],inactive
same,Potency,[7],inactive
same,outcome,[8],inactive
same,outcome,[9],inactive
same,Potency,[10],inactive
same,outcome,[11],inactive
same,outcome,[12],inactive
same,outcome,[13],inactive
same,outcome,[14],inactive
same,outcome,[15],inactive
same,Potency,[16],inactive
same,Potency,[17],inactive
NC(=O)c1ccccc1,Potency,[1],inactive
same,Potency,[2],inactive
same,Potency,[3],inactive
same,Potency,[18],inactive
same,outcome,[5],inactive
same,outcome,[6],inactive
same,Potency,[7],inactive
same,outcome,[8],inactive
same,outcome,[9],inactive
same,Potency,[10],inactive
same,outcome,[11],inactive
same,outcome,[12],inactive
same,outcome,[13],inactive
same,outcome,[14],inactive
same,outcome,[15],inactive
same,Potency,[16],inactive
same,Potency,[17],inactive
CCCCC(CC)COCCC#N (stereo not drawn),Potency,[1],inactive
same,Potency,[2],inactive
same,Potency,[3],inactive
same,Potency,[4],inactive
same,outcome,[5],inactive
same,outcome,[6],inactive
same,Potency,[7],inactive
same,outcome,[9],inactive
same,Potency,[10],inactive
same,outcome,[11],inactive
same,outcome,[12],inactive
same,outcome,[13],inactive
same,outcome,[14],inactive
same,outcome,[15],inactive
same,Potency,[16],inactive
same,Potency,[17],inactive
COC=O,activation,[1],-1.31% [at 8.08 µM]
same,"activity change, negative = cytotoxicity",[2],21.3% [at 8.08 µM]
same,"activity, negative = cytotoxicity",[3],20.8% [at 8.08 µM]
same,"activity change, negative = cytotoxicity",[4],7.15% [at 8.08 µM]
same,"fluorescence, relative to Rose Bengal",[5],0.0697% [at 9.17 µM]
same,"fluorescence, % of fluorescein control",[6],0.016% [at 9.17 µM]
same,"fluorescence, % of triamterene",[7],-0.185% [at 9.17 µM]
same,"fluorescence, % of fluorescent control",[8],0.13% [at 9.17 µM]
same,"fluorescence, % of fluorescein",[9],-0.112% [at 9.17 µM]
same,"fluorescence, % of fluorescent control",[10],-0.168% [at 9.17 µM]
same,activity change,[11],-0.0308% [at 9.17 µM]
same,"fluorescence, % of fluorescent control",[12],-0.0562% [at 9.17 µM]
same,"fluorescence, % of fluorescent control",[13],-0.142% [at 9.17 µM]
same,"fluorescence, % of fluorescein control",[14],-0.0327% [at 9.17 µM]
same,"fluorescence, % of fluorescent control",[15],-0.259% [at 9.17 µM]
